Screens (PubChem)
An excerpt weighted towards active compounds, which were near 11% of everything screened.
G9a block: inhibitors of human histone lysine methyltransferase G9a | Q96KQ7 | 8.8% of 350,000 active | G9a H3K9 monomethylation, AlphaScreen, 2 h | Potency, µM (highest dose often 102 µM), most hits filed as inhibitors; further: nearly all actives have a fitted effect of over 75% in size
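Methyltransferase reactions run at room temperature for 2 h (20 nM enzyme, 500 nM biotin-H3K9 peptide, 20 uM SAM) after a 15 min compound preincubation; product detected by AlphaScreen beads and anti-H3K9me1 antibody.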
JMJD2A Tudor inh: blocks the human JMJD2A Tudor domain. O75164. AlphaScreen JMJD2A-Tudor / H3K4me3 peptide binding. Potency, µM (top dose mostly 114 µM), actives largely listed as inhibitors. 4.4% of 390,000 active; further: nearly all actives have a fitted effect of over 50% in size
HP1b chromo inh: blocks HP1-beta chromodomain binding to methylated histone tails. Potency, µM (doses to about 114 µM), most hits filed as inhibitors. AlphaScreen HP1-beta / biotin-H3K9me3 peptide binding. P83916. 0.56% of 390,000 active. AID 540317; further: nearly all actives have a fitted effect of over 70% in size
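Compound inhibition of the preformed complex between 50 nM HP1-beta and 50 nM biotinylated H3K9me3 peptide was read by AlphaScreen. Buffer was PBS pH 7.4 with 0.01% Tween-20. Incubations ran 30 min at room temperature, with 10 ug/mL donor/acceptor beads.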
L3MBTL1 inh: inhibitors of human L3MBTL1; AlphaScreen L3MBTL1–H3K9me1 peptide binding; Potency, µM (top dose mostly 57.1 µM), most hits filed as inhibitors; Q9Y468; AID 485360; 0.66% of 230,000 active; further: nearly all actives have a fitted effect of over 60% in size
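AlphaScreen proximity signal between nickel-chelate acceptor and streptavidin donor beads (final 10 ug/mL) reports binding of 50 nM L3MBTL1 to 75 nM biotin-H3 K9me1 peptide; complex incubated with compounds 30 min at room temperature; cefsulodin titration as control.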
BAZ2B block: BAZ2B (human) inhibition; AlphaScreen BAZ2B-H3K14Ac peptide displacement; Potency, µM (doses to about 114 µM), usual class: inhibitors; 4.4% of 360,000 active; AID 504333; further: nearly all actives have a fitted effect of over 60% in size
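In this displacement format the biotinylated H3(5-23) peptide acetylated at Lys14 serves as ligand at 50 nM, with BAZ2B at 50 nM in PBS pH 7.4 containing 0.01% Tween-20. Donor and acceptor beads are 10 ug/mL final.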
Large screens that a line does not name were inactive; ! = repeats disagree. The call rests on the fitted dose curve; in most records, active means well fitted inhibition curve with a large enough effect; inconclusive means small, poorly fitted or top-dose-only effect; inactive means no such curve, though single readings can be large or run the other way.

CCOC(=O)c1noc2ncnc(N3CCN(c4ccccc4OC)CC3)c12	none (no result: L3MBTL1 inh)
O=C(CCC1CCCNC1)c1ccccc1 (stereo unspecified)	G9a block 50µM (no result: JMJD2A Tudor inh, HP1b chromo inh)
CCOc1ccccc1NC(=O)CSc1nc(N)c(C#N)cc1C#N	G9a block inconclusive
N/C(=N\OC(=O)COc1ccccc1)c1ccccn1	G9a block 11µM
S=c1[nH]nc(-c2c[nH]c3ccccc23)o1	G9a block inconclusive, JMJD2A Tudor inh inconclusive (no result: L3MBTL1 inh)
Cc1cccc(CS(=O)(=O)c2ncc(Cl)c(C(=O)Nc3c(C)cccc3C)n2)c1	G9a block 35µM (no result: L3MBTL1 inh)
O=C(O)c1cc(S(=O)(=O)Nc2cc(Cl)ccc2Oc2ccccc2)ccc1O	G9a block 16µM
Cc1nccn1CCOc1ccc(Cl)cc1	G9a block 8.91µM, JMJD2A Tudor inh 4.47µM, HP1b chromo inh inconclusive, BAZ2B block 44.7µM
Cc1ccc(NC(=S)NNc2ccc([N+](=O)[O-])cc2S(=O)(=O)Nc2ccccc2C(=O)O)cc1C	G9a block 11µM, JMJD2A Tudor inh 50µM, HP1b chromo inh inconclusive, BAZ2B block 11µM
CCOc1ccc(N2C(=O)CC(N)C2=O)cc1 (stereo unspecified)	G9a block 7.9µM, L3MBTL1 inh inconclusive
Cc1cc(C)c2sc(N(CCCN(C)C)C(=O)c3ccc(S(=O)(=O)N4CCc5ccccc5C4)cc3)nc2c1	G9a block 22µM (no result: JMJD2A Tudor inh, HP1b chromo inh)
O=C(Nc1cc2c3c(c1)C1CCCC1CN3CC1CCCC21)c1ccccc1 (stereo unspecified)	G9a block 8.9µM, JMJD2A Tudor inh inconclusive, HP1b chromo inh inconclusive, BAZ2B block 28µM
Cc1ccn2c(c1)nc(=O)c1cc(S(=O)(=O)N3CCCCC3)ccc12	none (no result: L3MBTL1 inh)
COc1ccc(Nc2nc(S(=O)(=O)c3ccc(C)cc3)c(Cl)s2)cc1	G9a block 44.7µM, JMJD2A Tudor inh inconclusive
CCc1ccc(NC(=O)CSc2nc(NS(=O)(=O)c3ccccc3)cc(=O)[nH]2)cc1	G9a block inconclusive, L3MBTL1 inh inconclusive, BAZ2B block 50.1µM
CCN1CCN(Cc2c(O)ccc3c2O/C(=C\c2ccccc2)C3=O)CC1	G9a block 79.4µM, BAZ2B block inconclusive (no result: L3MBTL1 inh)
CC(C)(C)c1ccccc1Nc1nc(C#N)nc(NC2CCCC2)n1	none (no result: G9a block, HP1b chromo inh, L3MBTL1 inh, BAZ2B block)
COc1ccc(CNCC(O)COCc2cccs2)cc1 (stereo unspecified)	G9a block inconclusive, JMJD2A Tudor inh 1.6µM, BAZ2B block inconclusive
COC(=O)C1CCN(C(c2ccc(OC)c(OC)c2)c2sc3nc(C)nn3c2O)CC1 (stereo unspecified)	G9a block inconclusive
Cc1ccccc1-n1c(C)cc(/C=C2/C(=N)N3C(c4ccccc4)=CSC3=NC2=O)c1C	G9a block inconclusive
Cc1ccc(-c2c[n+](CC(=O)Nc3ccc(C)cc3C)c3n2CCC3)cc1	none
CCCCC(CCC(=O)O)(C(=O)OCC)c1csc(Nc2ccccc2)n1 (stereo unspecified)	none
Cc1ccc(-n2c(-c3ccco3)n[nH]c2=S)cc1	JMJD2A Tudor inh 22µM (no result: G9a block)
CS(=O)(=O)Nc1ccc(C2=NN(S(=O)(=O)c3ccc(F)cc3)C(c3ccco3)C2)cc1 (stereo unspecified)	G9a block 50.1µM (no result: L3MBTL1 inh)
COc1cc(CN(C(=O)c2oc3ccccc3c2C)C2CCS(=O)(=O)C2)cc(OC)c1OC (stereo unspecified)	none (no result: L3MBTL1 inh)
COc1ccc(C2C(C(C)=O)=C(O)C(=O)N2CCCn2ccnc2)cc1OC (stereo unspecified)	G9a block 50.1µM, BAZ2B block inconclusive
CCOC(=O)CCCCC(=O)c1[nH]c(=O)[nH]c1Cn1cnc2ccccc21	G9a block inconclusive, JMJD2A Tudor inh inconclusive, BAZ2B block 35µM
COc1cc2c(cc1OC)C(c1ccc(Cl)cc1)N(c1ccc(C)c(F)c1)C(=O)C2 (stereo unspecified)	JMJD2A Tudor inh inconclusive (no result: L3MBTL1 inh)
COc1ccc(CNCc2c(C(=O)O)c(C)n(Cc3ccccc3C)c2C)c(OC)c1	BAZ2B block inconclusive (no result: L3MBTL1 inh)
CCCn1c(N)c(C(=O)CSc2nnc(-c3cccs3)n2C2CC2)c(=O)[nH]c1=O	none (no result: G9a block, BAZ2B block)
OC(COCC1COc2ccccc2O1)CN1CCN(c2ccccc2)CC1 (stereo unspecified)	JMJD2A Tudor inh inconclusive, BAZ2B block 79µM
O=C(Cc1ccccc1)NC(c1ccco1)c1c(O)ccc2ccccc12 (stereo unspecified)	G9a block 50.1µM, JMJD2A Tudor inh inconclusive, BAZ2B block inconclusive
COc1ccc(C)cc1NC(=O)C(c1ccccc1)N1CCN(CC(=O)N2CCCC2)CC1 (stereo unspecified)	G9a block inconclusive
N#Cc1nc(Nc2cc(F)cc(F)c2)c2ncn(CCO)c2n1	none (no result: G9a block, HP1b chromo inh, L3MBTL1 inh, BAZ2B block)
COC(=O)[C@@]1(Cc2ccc(OC)cc2)[C@H]2c3cc(C(=O)N4CCCC4)n(CCc4c[nH]c5ccc(O)cc45)c3C[C@H]2CN1C(=O)c1ccccc1	G9a block 50µM, BAZ2B block inconclusive (no result: JMJD2A Tudor inh, HP1b chromo inh)
COC(=O)C(NNc1ccccc1)(NC(=O)c1ccc(F)cc1)C(F)(F)F (stereo unspecified)	G9a block 35µM
CCOC(=O)C1CCCN(CCc2ccccc2)C1 (stereo unspecified)	G9a block 39.8µM, JMJD2A Tudor inh 25.1µM, BAZ2B block inconclusive
O=C(O)c1cc(NCc2ccc3c(c2)OCO3)ccc1N1CCOCC1	G9a block inconclusive
Cc1ccccc1Nc1c(-c2ccc(Cl)cc2)nc2c(C)cccn12	none (no result: L3MBTL1 inh)
COc1cccc(CNC(=O)Cn2c(=O)n3nc(-c4cccc(C)c4)nc3c3ccccc32)c1	none (no result: L3MBTL1 inh)
Cc1cc(C)nc(S/C=C/C(=O)c2ccccc2F)n1	G9a block 14µM, JMJD2A Tudor inh inconclusive
CCC(Sc1nnc(-c2ccc(C)c(Cl)c2)n1CC)C(=O)Nc1nccs1 (stereo unspecified)	G9a block inconclusive, JMJD2A Tudor inh 89.1µM
O=C(OCc1ccc([N+](=O)[O-])cc1)c1ccc2ccccc2n1	G9a block inconclusive (no result: L3MBTL1 inh)
Cc1cc(C)c2sc(N(Cc3cccnc3)C(=O)CCOc3ccccc3)nc2c1	none (no result: L3MBTL1 inh)
COc1ccc(-n2cnc(=S)[nH]c2=S)cc1	HP1b chromo inh inconclusive (no result: G9a block, L3MBTL1 inh, BAZ2B block)
Cc1nn(CCC(=O)Nc2cc(F)ccc2F)c(=O)c2nn(-c3ccccc3)c(C)c12	none (no result: L3MBTL1 inh)
CN(C)c1ccc(N=Nc2cccc(F)c2)cc1	G9a block 10µM, JMJD2A Tudor inh 8.9µM, HP1b chromo inh 6.3µM, BAZ2B block 4.5µM (no result: L3MBTL1 inh)
CCOc1ccccc1CNC(=O)CCn1cccn1	none (no result: L3MBTL1 inh)
Cc1ccccc1-c1nc2c3ccccc3nc(=S)n2[nH]1	BAZ2B block inconclusive (no result: L3MBTL1 inh)
O=C(Nc1cccc(-c2nc3ccccc3[nH]2)c1)c1c(F)cccc1F	none (no result: L3MBTL1 inh)
C#CCOCCOCCOCCNc1nc(N2CCN(C(=O)[C@H]([C@@H](C)CC)n3cc([C@@H](N)CC(C)C)nn3)CC2)nc(N2CCN(C(=O)[C@H]([C@@H](C)CC)n3cc([C@@H](N)CC(C)C)nn3)CC2)n1	G9a block inconclusive, JMJD2A Tudor inh inconclusive, BAZ2B block 79µM
O=C(CN1CCN(Cc2ccc3c(c2)OCO3)CC1)N1CCc2[nH]c3ccc(F)cc3c2C1	G9a block inconclusive, JMJD2A Tudor inh inconclusive, BAZ2B block inconclusive
O=C(O)CN1C(=O)/C(=C\c2ccccc2OCc2ccc(F)cc2)SC1=S	G9a block 50µM, JMJD2A Tudor inh inconclusive (no result: L3MBTL1 inh)
COc1ccc(CN2CCNC(=O)C2CC(=O)N(C)CCC2CCOCC2)cc1OC (stereo unspecified)	G9a block 71µM (no result: L3MBTL1 inh)
COC(=O)c1ccc(NC2c3ncccc3C(=O)N2Cc2cccs2)cc1 (stereo unspecified)	G9a block inconclusive (no result: L3MBTL1 inh)
O=C(NNc1ccccc1C(F)(F)F)c1sccc1Br	G9a block 18µM
CCn1c(=O)n(CC)c2cc(N3CCCC3)c(NC(=O)c3ccccc3OC)cc21	G9a block 35µM, JMJD2A Tudor inh inconclusive, HP1b chromo inh inconclusive, BAZ2B block 45µM (no result: L3MBTL1 inh)
O=C(O)C1=C[C@H](c2ccc(F)cc2)C[C@H](OCCCCO)O1	BAZ2B block 79.4µM (no result: L3MBTL1 inh)
